# In all, about 48,000 compounds went through this assay and about 13,000 (27%) showed an effect of 50% or more. This is one part of the list.
# System: Wolbachia pipientis
# Experiment: Anti-Wolbachia Cell-Based Screen
# Assay type: functional
# Design: scale not given: in the data most compounds retested in dose-response had high values
# Conditions: 5 µM
row,SMILES,Percent Effect
1,CSCCC(C)(O)CNC(=O)Nc1ccccc1C (centres undefined),6.778%
2,COCCN1CCC2(CC1)CN(C(C)=O)c1ccc(C)cc12.O=C(O)C(F)(F)F,24.24%
3,CCn1cc(CN2CCCN(C(=O)CCCn3cncn3)CC2)cn1,2.568%
4,O=C(COCC1CC1)N1CCCC(n2cccn2)C1 (centres undefined),4.687%
5,Cc1cc(CN(C)C(=O)c2ccc(F)cc2Br)no1,-8.681%
6,Cc1nn(C)c(C)c1CCC(=O)N1CCCOC(Cn2cccn2)C1 (centres undefined),-1.849%
7,CC(=O)c1csc(-c2csc(Cn3ccc(=O)[nH]c3=O)n2)c1,-9.484%
8,CNC(=O)COC1COC2(CCN(Cc3cccnc3OC)CC2)C1.O=C(O)C(F)(F)F (centres undefined),91.78%
9,Cn1cnc2c1C(C(=O)N1CCCC1)N(CC1CC1)CC2.O=C(O)C(F)(F)F (centres undefined),6.577%
10,COc1ccc2c(c1)OCC(CNc1cc(N)nc(SC)n1)C2 (centres undefined),101.5%
11,CCOCCOc1ccccc1C(=O)N1C[C@H](C2CC2)[C@@H](N)C1,-0.9919%
12,c1ccc2oc(CN3CCCC3Cn3cncn3)nc2c1 (centres undefined),131.5%
13,COc1ccc2c(c1)CN(CC(=O)NC1CCCC1)CC2,115.8%
14,CCNC(=O)N1C[C@@H]2OCC(=O)N(CC3CC3)[C@@H]2C1,-6.422%
15,O=C(CCN1C(=O)CCC1=O)Nc1ccc(OCC(F)(F)F)nc1,-54.38%
16,Cc1noc(NS(=O)(=O)c2ccc(Cl)s2)c1C,-16.85%
17,O=C(O)c1cc(-c2ccoc2)cc(S(=O)(=O)NC2CC2)c1,13.87%
18,Cc1nn(C)c(C)c1-c1ccnc(N(C)Cc2noc(C(C)C)n2)n1,-9.96%
19,COc1ccc(CN(CCC#N)CCN2CCOCC2)c(OC)c1,118.6%
20,CC(C)n1cnnc1CNC(=O)CCCOc1ccccc1F,-11.73%
21,COC1COC2(CCN(c3ccc(C#N)cc3)CC2)C1.O=C(O)C(F)(F)F (centres undefined),-8.699%
22,O=C(NCC(=O)N1CCCC(c2ccccc2)CC1)c1ccoc1 (centres undefined),114.1%

row,SMILES,Percent Effect
1,CC(C)C(=O)N1CCC(NCc2c(C(C)C)nn(C)c2N(C)C)CC1,-18.23%
2,CC(C)CCN1CCc2cc(C(=O)N(C)C)c(NCC3CC3)nc2CC1.O=C(O)C(F)(F)F.O=C(O)C(F)(F)F,98.43%
3,Cc1ccc(N2CC[C@H]3O[C@@H](C(=O)N4CCCCO4)CC[C@H]32)nn1.O=C(O)C(F)(F)F,113.9%
4,CCN1Cc2nccn2CC(COCc2csc(C)n2)C1.O=C(O)C(F)(F)F.O=C(O)C(F)(F)F (centres undefined),99.32%
5,Cn1cccc1C(=O)NCc1cn2c(n1)CN(Cc1ccccn1)CC2.O=C(O)C(F)(F)F.O=C(O)C(F)(F)F,-5.455%
6,CC(NC(=O)c1cccc(CN2CCN(C)CC2)c1)c1ccccn1 (centres undefined),-0.367%
7,CCc1nc(C)c([C@H]2CN(C)C[C@@H]2C(=O)NCc2ccccn2)[nH]1,-14.52%
8,Cn1cc(C(=O)NC2CCN(Cc3ccn(C)c(=O)c3)CC2)cn1,-2.603%
9,O=C(N1CCSCC1)C1(O)Cc2ccccc2C1,1.421%
10,O=C(O)c1ccccc1-c1c(-c2ccccc2)ncn1CC1CCCO1 (centres undefined),-2.227%
11,CN(Cc1nccn1C)CC1CCOc2ccccc2C1 (centres undefined),12.56%
12,CN1C[C@@H](C(=O)NC(C)(C)C)[C@@]2(COc3ccc(F)cc3C2=O)C1,107.1%
13,NC(=O)CN1CCC(NC2CCCCc3ccccc32)CC1 (centres undefined),-5.758%
14,CCOCC(=O)N(C)Cc1nc(C(F)(F)F)cs1,102.1%
15,COc1ccc2c(c1)OCC(Cc1cc(C(=O)N3CCCC3)ccn1)C2 (centres undefined),87.9%
16,CN1C(=O)C2(CCN(CC3CCC3)C2)c2ccccc21.O=C(O)C(F)(F)F (centres undefined),10.05%
17,Cc1ccccc1C(CNc1ncnc2c1CCNCC2)N(C)C (centres undefined),105.5%
18,COc1cc2c(nn1)CCN(CC(O)COc1ccc(C#N)cc1)C2 (centres undefined),-7.756%
19,CC(C)=CCN1Cc2nnc(C3CCOCC3)n2C(Cc2c[nH]cn2)C1 (centres undefined),-4.476%
20,CS(=O)(=O)N[C@@H]1CCN(Cc2cccnc2)[C@H]1Cc1ccccc1.O=C(O)C(F)(F)F.O=C(O)C(F)(F)F,1.711%
21,CS(=O)(=O)NCCC1CN(Cc2ccccc2F)CCO1 (centres undefined),-13.1%
22,Cc1n[nH]c(C)c1CCc1ccc(S(C)(=O)=O)cc1,1.11%

row,SMILES,Percent Effect
1,O=C(Nc1nnn[nH]1)c1ccc(I)c(F)c1,14.38%
2,Cc1c(C(=O)NC2CCCC2)nnn1-c1ccccc1,-16.4%
3,CCC1CN(CC(=O)NCc2ccco2)CCO1 (centres undefined),-17.78%
4,O=C(O)C(F)(F)F.O=C(O)C(F)(F)F.c1ccc(O[C@H]2CO[C@@]3(CCN(Cc4ccc5c(c4)OCO5)C3)C2)nc1,2.667%
5,O=C(NCCCN1CCOCC1)c1cc(-c2ccco2)[nH]n1,0.6677%
6,CCCc1nc(C(=O)NCc2cccnc2-n2cncn2)cs1,-5.546%
7,Cc1ccc(CN2C[C@@H]3COC[C@@H](NS(C)(=O)=O)[C@@H]3C2)o1.O=C(O)C(F)(F)F,-14.86%
8,O=CO.c1cc2nccc(CC3CCCN(Cc4c[nH]cn4)CC3)c2cn1 (centres undefined),92.48%
9,Cn1ccnc1CN1CCC2(CCC(=O)N2CCN2CCCC2)CC1.O=C(O)C(F)(F)F.O=C(O)C(F)(F)F,107.9%
10,CC(C)Cn1cncc1CNC1CCCNC1 (centres undefined),2.5%
11,Cn1cccc1C(=O)N1C[C@H]2CN(CCN3CCCC3)C(=O)[C@H]2C1,-3.388%
12,OC(CN(Cc1ccccc1)Cc1cscn1)c1ccco1 (centres undefined),18.92%
13,Cc1nc(N2CCCC2)nc2c1CCN(Cc1nccn1C)CC2.O=C(O)C(F)(F)F,105.6%
14,CC(C)C(=O)N1CCN(Cc2ccccn2)CC2(CC(=O)N(C)C2)C1.O=C(O)C(F)(F)F.O=C(O)C(F)(F)F (centres undefined),98.24%
15,Cc1nc(C)n(CC2CCCN(CCC(=O)NC3CCCCC3)C2)n1 (centres undefined),153.2%
16,Cc1nnc([C@@H]2CCO[C@@H]3CCN(C(=O)Cc4ccsc4)C[C@@H]32)o1,-11.03%
17,O=S(=O)(N1CCCCCC1)N1CCc2sccc2C1,4.086%
18,CN1CCCC2(CCN(c3cccc(C(F)(F)F)n3)C2)C1=O (centres undefined),-13.28%
19,COc1cccc(-c2ncc(CN3CC[C@H](CO)[C@@H](O)C3)s2)c1,10.62%
20,Cc1ccc(N2CC[C@H](O)[C@@H]2Cc2cnn(C)c2)nn1,105.5%
21,COc1ccnc(NC(=O)c2cnccn2)c1,0.1681%
22,Cc1cc(F)ccc1OC1(C(=O)O)CCN(Cc2c[nH]cn2)CC1,-1.435%

row,SMILES,Percent Effect
1,CCN1CCCCC1C(=O)N1CCN(C(=O)OC)CC1 (centres undefined),100.7%
2,COc1ccc2c(c1)CCN(CCC(=O)NC1CCCCC1)CC2,-10.31%
3,CCCC(NC(=O)c1cnccn1)c1nnc2ccccn12 (centres undefined),41.87%
4,Cc1nc(CN2CCCN(C(=O)c3c(C)noc3C)CC2)cs1,14.06%
5,NC(=O)COc1cccc(C(=O)N2CCCC(n3cccn3)C2)c1 (centres undefined),-6.954%
6,CN(C)C(=O)COCC1CN(CC2CCOCC2)Cc2ncn(C)c21 (centres undefined),99.32%
7,O=C(O)C(F)(F)F.c1nc2c(c(-c3ccsc3)n1)CCN(Cc1ccoc1)CC2,-2.066%
8,CC(C)c1nc2c(n1C)CCN(Cc1nc(-c3ccsc3)no1)C2,5.269%
9,Cc1ccc(C(=O)O)cc1NC(=O)C1CC=CC1,-2.837%
10,COCCN1C[C@@H]2CN(S(=O)(=O)c3cccs3)C[C@@H]2C1=O,-21.25%
11,O=C(c1cnccn1)N1CCCC(c2cccc(-n3ccnc3)n2)C1 (centres undefined),132.1%
12,COc1cccc(CC(=O)N2CCN(c3cccc(C)c3)C(C)C2)c1 (centres undefined),0.04468%
13,O=C(c1cccnc1)N1CCc2c(COCC3CC3)cncc2C1,11.19%
14,COc1cc2nc3n(c(=O)c2cc1OC)CCN(C(=O)C(C)(C)C)CC3,130.5%
15,Cc1cc(C2CCCN(Cc3ncc(C)o3)C2)n[nH]1 (centres undefined),-4.273%
16,CCOc1ccc(CC(=O)N(CCC(=O)OC)CC2CCCO2)cc1 (centres undefined),5.007%
17,CN(Cc1ccno1)c1nc(C2CCCC2)nc2c1cnn2C,93.91%
18,Cc1cc(C2CCCN(C(=O)COc3ccc(F)cc3)C2)n[nH]1 (centres undefined),-12.08%
19,O=C(C1CC1)N1CCC2(CCN(Cc3cccc(F)c3)CC2)CC1.O=C(O)C(F)(F)F,10.09%
20,CCC(CC)C(CNC(=O)Nc1ccc(C)cc1)N1CCOCC1 (centres undefined),4.516%
21,CCOc1ncnc2c1CCN(c1cc(C(F)(F)F)ncn1)CC2,1.194%
22,CCn1cc2c(n1)C(COC)CN(c1ccc(C)nn1)C2.O=C(O)C(F)(F)F.O=C(O)C(F)(F)F (centres undefined),2.14%

row,SMILES,Percent Effect
1,O=C(CSc1nnc[nH]1)NCc1sccc1Br,-6.223%
2,Cn1ccc(C(=O)NC2CCC23CCN(Cc2cnn(C)c2)CC3)c1.O=C(O)C(F)(F)F (centres undefined),118.5%
3,CCn1c(Nc2ccccc2OC)nc2c(C)nn(C)c2c1=O,5.481%
4,FC(F)(F)CCN(Cc1ccon1)C1CCCC1,5.052%
5,Cc1nc(C(=O)Nc2cc(N3CCNC3=O)ccc2Cl)cs1,-12.33%
6,Cc1nc(CN2CCc3ncnc(-c4ccsc4)c3CC2)cs1.O=C(O)C(F)(F)F,-15.15%
7,CN1CCN(CC2CC2)C(=O)c2cnc(N3CCCC3)nc21,-1.77%
8,COc1ccc(N2CCC(NC(=O)c3ccc(C#N)cc3)CC2)cc1,89.14%
9,CC(C)=CCC1(C(=O)O)CCCN(c2cc(N)ncn2)C1 (centres undefined),-4.514%
10,COc1cc(-c2n[nH]c(CO)n2)cc(OC)c1OC,101.2%
11,O=C(O)C(F)(F)F.O=C(O)C(F)(F)F.c1cc2c(cc1CN1CC[C@H]3CO[C@H](CN4CCCC4)[C@H]3C1)OCO2,-12.98%
12,CC(C)C(=O)NC1CCN(CCO)CC1,-14.55%
13,COCC(C)NC(=O)c1cncc(Br)c1 (centres undefined),15.5%
14,O=S(=O)(CC1CC1)c1ncc(CN2CCSCC2)n1CC1CCCO1 (centres undefined),-0.6342%
15,CCn1ccnc1CN1CCN(CC(=O)NC(C)(C#N)C2CC2)CC1 (centres undefined),-16.24%
16,CCCN(C(=O)c1cnc(C)cn1)c1nc2c(s1)CCc1c-2cnn1C,90.09%
17,CC(=O)Nc1nc(C2CCN(C(=O)C3CCC3)CC2)cs1,103.4%
18,COc1ccc2nc(C[C@@H]3C[C@@H](C(C)C)[C@H](CN(C)C)C=C3C)[nH]c2n1,-3.892%
19,O=C(O)C(F)(F)F.O=C(O)C(F)(F)F.c1csc(CN2CC3(CCN(Cc4ccsc4)C3)C2)n1,-7.051%
20,Cc1ccc(C(=O)N2CCCC(c3[nH]ncc3S(C)(=O)=O)C2)s1 (centres undefined),93.28%
21,Cc1[nH]ccc1C(=O)N1CCOCC12CCCC2,102.2%

# From ChEMBL document CHEMBL3988442, “University of Dundee, Small-Polar-MMV Screening Library” (2021)
